High-throughput results (PubChem BioAssay)
HEK293 tox – Cytotoxic Profiling in HEK 293 Cell Line of Diverse Libraries Using Quantitative High-Throughput Screening. HEK 293 viability, ATP luminescence (CellTiter-Glo), 48-72 h. Potency, µM (top dose mostly 115 µM), usual class: inhibitors. 94,000 tested, 6.6% active; note: nearly all actives have a fitted effect of over 60% in size
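Cytotoxicity was scored by loss of ATP-coupled luminescence (CellTiter-Glo) in HEK 293 cells. Compound treatment ran 48 or 72 hr at 37 degree Celsius, 5% CO2, 95% humidity.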
GPT2 inhibitor – Primary qHTS assay for inhibitors of Glutamate pyruvate transaminase 2 (GPT2); Potency, µM (doses to about 57.7 µM), actives largely listed as inhibitors; 100,000 tested, 0.25% active; Recombinant GPT2, coupled pyruvate oxidase/HRP Amplex Red fluorescence; note: nearly all actives have a fitted effect of over 60% in size
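Fluorescence read-out: pyruvate from GPT2 turnover coupled to pyruvate oxidase, HRP and Amplex Red (0.2mM ThPP, 0.2U/mL PO and HRP, 50uM Amplex final). Substrates 250uM a-KG, 2mM L-alanine; enzyme 10ng/uL; 30 min RT.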
NIH3T3 tox – Cytotoxic Profiling in NIH 3T3 Cell Line of Diverse Libraries Using Quantitative High-Throughput Screening | NIH 3T3 viability, CellTiter-Glo ATP luminescence, 48-72 h | Potency, µM (titrated, usually from 96.7 µM), actives largely listed as inhibitors | 94,000 tested, 4.3% active | AID 1345082, 2018; note: nearly all actives have a fitted effect of over 55% in size
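First NIH 3T3 cells are plated at 400 cells/well; next compound is pinned in; then plates incubate 48 or 72 hr at 37 °C; finally CellTiter-Glo is added and luminescence read after 10 min.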
Luciferase inh – Firefly luciferase inhibition profiling of diverse chemical library using quantitative high-throughput screening | Luciferin 4-monooxygenase (Photinus pyralis), P08659 | 76,000 tested, 2.5% active | Potency, µM (highest dose often 115 µM), actives largely listed as inhibitors | AID 1347043, 2019 | purified P. pyralis luciferase, luminescence, biochemical; note: nearly all actives have a fitted effect of over 65% in size
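FLuc 10nM, D-luciferin 10uM, ATP 10uM, Mg acetate 10mM, Tris acetate pH 7.5, Tween/BSA; cpd qHTS; enzyme added last; CCD luminescence.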
hNpr1 antagonist – Natriuretic polypeptide receptor (hNpr1) antagonism - Primary qHTS | Potency, µM (top dose mostly 46.3 µM), most hits filed as inhibitors | HEK293 hNpr1 GloSensor cGMP, ANP-stimulated luminescence | 76,000 tested, 1.6% active | Atrial natriuretic peptide receptor 1 (Homo sapiens), P16066; calls by dose curve; note: nearly all actives have a fitted effect of over 60% in size
Target sequence (P16066 whole entry, looked up): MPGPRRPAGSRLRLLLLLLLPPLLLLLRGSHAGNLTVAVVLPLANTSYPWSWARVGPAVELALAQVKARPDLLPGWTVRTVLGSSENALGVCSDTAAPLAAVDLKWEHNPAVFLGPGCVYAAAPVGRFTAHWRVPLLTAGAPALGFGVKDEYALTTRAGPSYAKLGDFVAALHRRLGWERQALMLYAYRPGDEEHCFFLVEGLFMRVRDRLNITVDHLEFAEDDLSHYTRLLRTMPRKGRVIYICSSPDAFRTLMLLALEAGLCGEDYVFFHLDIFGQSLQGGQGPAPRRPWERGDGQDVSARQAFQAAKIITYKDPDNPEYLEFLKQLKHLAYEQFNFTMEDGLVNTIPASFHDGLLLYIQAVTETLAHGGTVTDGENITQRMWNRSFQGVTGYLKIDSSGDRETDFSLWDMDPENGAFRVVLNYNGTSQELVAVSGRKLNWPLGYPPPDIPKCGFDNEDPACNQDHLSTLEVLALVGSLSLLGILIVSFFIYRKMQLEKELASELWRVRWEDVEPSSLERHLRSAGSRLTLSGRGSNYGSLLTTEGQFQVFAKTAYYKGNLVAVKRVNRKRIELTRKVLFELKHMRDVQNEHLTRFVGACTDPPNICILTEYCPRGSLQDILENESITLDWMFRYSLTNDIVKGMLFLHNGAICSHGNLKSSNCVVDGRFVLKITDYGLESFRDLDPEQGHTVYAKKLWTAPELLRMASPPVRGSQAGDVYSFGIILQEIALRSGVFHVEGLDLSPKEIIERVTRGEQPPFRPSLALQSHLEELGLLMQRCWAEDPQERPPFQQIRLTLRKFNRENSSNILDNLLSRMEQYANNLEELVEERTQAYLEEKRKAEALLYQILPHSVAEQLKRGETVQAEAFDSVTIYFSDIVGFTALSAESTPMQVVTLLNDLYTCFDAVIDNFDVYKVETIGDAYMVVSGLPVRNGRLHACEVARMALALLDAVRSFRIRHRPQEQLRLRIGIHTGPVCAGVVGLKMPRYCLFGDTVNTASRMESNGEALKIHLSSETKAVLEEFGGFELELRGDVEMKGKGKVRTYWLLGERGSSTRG
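HEK293 cells stably expressing human Npr1 and cGMP GloSensor pGS-40F, loaded 2 h with 2% GloSensor reagent, given compound 30 min at room temperature. Luminescence read before and 20 min after 0.1 nM hNppA.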
Each line names hits and unclear results; the compound was inactive in the other large screens; ! = a repeat was not active. Only some compounds are listed: those with a hit (about 10% of all), similar ones and a draw of the others. Unless noted, calls come from the whole dose curve; as a rule, active = well fitted curve in the direction sought with a large enough effect; inconclusive = small, poorly fitted or top-dose-only effect, or another doubt; inactive = no such curve, though single readings can be large; an effect the other way counts as inactive or inconclusive.

O=C1CN(Cc2ccc(-c3ccsc3)cc2)CCN1c1ccc(Cl)nn1	HEK293 tox inconclusive, NIH3T3 tox inconclusive (no result: Luciferase inh, hNpr1 antagonist)
COC(=O)[C@@H]1Cc2c([nH]c3ccccc23)[C@H]2C[C@@H](NCc3ccccc3)C[C@@H](c3ccccc3F)N21	HEK293 tox 25µM, NIH3T3 tox 25µM
Cc1cccc(CC(=O)N2CCCCCC2c2nnc(-c3ccccc3)o2)c1 (configuration not stated)	HEK293 tox 79µM, NIH3T3 tox inconclusive
COc1ccc(Cn2c(C3CCN(C(=O)c4ccc5c(c4)OCO5)CC3)n[nH]c2=O)cc1	none
Clc1ccc(-c2cnc([C@@H]3COCCN3C3CCCCC3)[nH]2)s1	HEK293 tox 79µM, NIH3T3 tox 79µM
COCCN(C)C(=O)C1(C)CN(Cc2ccccc2)Cc2ccc(NCC(C)C)nc21 (configuration not stated)	HEK293 tox 79.4µM, NIH3T3 tox inconclusive
O=C(NCc1cccnc1)c1nc(-c2ccc(Cl)nc2)c2ccccn12	HEK293 tox 79µM, NIH3T3 tox inconclusive (no result: Luciferase inh, hNpr1 antagonist)
Cc1cccc(NC(=O)N2CCc3c(c4ccccc4n3C)C2)c1C	HEK293 tox inconclusive, NIH3T3 tox inconclusive
CC(=O)NC1(C)CCN(Cc2ccc(-c3ccccc3Oc3ccccc3)cc2)C1 (configuration not stated)	HEK293 tox 56µM, NIH3T3 tox 40µM
Cc1nc2cc(N3CCCC(C(=O)NCCN4CCCCCC4)C3)cnc2nc1C (configuration not stated)	none
O=C1CCCN1CC(=O)N1CCC(C2CCN(Cc3cccc(F)c3F)CC2)C1 (configuration not stated)	none
O=C1c2cnc(-c3cccnc3)nc2OCCN1Cc1ccccc1	HEK293 tox inconclusive
Cc1ncsc1CN1CCCCCCNC(=O)[C@@H]2C[C@@H](C(=O)N3CCc4ccccc4C3)C[C@@H]21	HEK293 tox 89µM
N#Cc1cccc(-c2c(C(=O)NCc3cccc(C(F)(F)F)c3)nc3sccn23)c1	HEK293 tox 35.5µM, NIH3T3 tox inconclusive (no result: Luciferase inh, hNpr1 antagonist)
O=C(NC1CCN(c2cc(-c3ccc(F)cc3)[nH]n2)C1)c1ccc(Br)o1 (configuration not stated)	HEK293 tox inconclusive, GPT2 inhibitor inconclusive, NIH3T3 tox inconclusive
CCC(=O)N1CCN(c2nc3c(s2)CC(C(=O)N2CCCCC2)CC3)CC1 (configuration not stated)	none
COc1cccc(C(=O)N2CCC3(CC2)CC(N(Cc2ccccc2)C2CC2)CCO3)c1 (configuration not stated)	HEK293 tox inconclusive, NIH3T3 tox inconclusive
CN1C(=O)C(CC(=O)Nc2ccccc2)=C2CCCCC21 (configuration not stated)	none
O[C@H]1CCCC[C@@H]1NC1CCN(c2nc3ccc(Cl)cc3s2)CC1	HEK293 tox 22µM, NIH3T3 tox 10µM, Luciferase inh inconclusive, hNpr1 antagonist inconclusive
COc1ccc(-c2ccc(C(=O)N3CCCC3)c(Cl)c2)nn1	HEK293 tox inconclusive, NIH3T3 tox 31.6µM (no result: GPT2 inhibitor, Luciferase inh, hNpr1 antagonist)
Cc1ccc2c(n1)O[C@@H](COCc1ccccc1)CN(Cc1cccs1)C2=O	HEK293 tox 31.6µM, NIH3T3 tox 25.1µM (no result: Luciferase inh, hNpr1 antagonist)
CCCCNC(=O)c1cccc2c1CCN2C(=O)c1ccc(F)cc1	HEK293 tox inconclusive
CN1c2cc(C(=O)Nc3ccc(OC(F)(F)F)cc3)ccc2C(=O)N2CCCCCC21 (configuration not stated)	HEK293 tox inconclusive, NIH3T3 tox inconclusive, Luciferase inh inconclusive, hNpr1 antagonist inconclusive
CCCNC(=O)c1cccc2c1CCN2S(=O)(=O)c1ccc(C)cc1	HEK293 tox inconclusive, GPT2 inhibitor inconclusive, NIH3T3 tox inconclusive, hNpr1 antagonist inconclusive
O=C(c1ccc(Cl)cc1)N1CCOCC2(CN(Cc3ccccc3)C2)C1	NIH3T3 tox 3.2µM
Cc1csc(Nc2ccc3c(n2)CN(Cc2ccccc2C)C(=O)CO3)n1	HEK293 tox 25µM, NIH3T3 tox 25µM, hNpr1 antagonist inconclusive
Cc1cc(=O)n(CC(=O)NCc2ccccc2Br)c(N2CCc3ccccc3C2)n1	HEK293 tox 40µM, NIH3T3 tox inconclusive
O=C(O)COc1ccc(-c2nccc3c2C(=O)N(Cc2c[nH]c4ccccc24)CC(CNC(=O)c2cccc(Cl)c2)O3)cc1 (configuration not stated)	NIH3T3 tox 32µM
Cc1cc2occ(CC(=O)N3CCCn4nc(CO)cc4C3)c2cc1Cl	NIH3T3 tox inconclusive
O=C1COc2ccc(OCc3ccccc3)nc2CN1Cc1ccccc1F	HEK293 tox inconclusive, NIH3T3 tox 100µM, hNpr1 antagonist inconclusive
O=C(NCc1ccc(F)cc1)C1CCCN(Cc2cccc(-c3ccsc3)c2)C1 (configuration not stated)	HEK293 tox inconclusive, NIH3T3 tox inconclusive (no result: Luciferase inh, hNpr1 antagonist)
O=C(c1cc(Cl)ccc1F)N1C[C@@H](CO)[C@H](c2ccncc2)C1	none
COc1cccc(C(=O)N[C@H]2[C@H](O)[C@H](O)C[C@@H]2c2ccc(N3CCOCC3)nc2)c1	none
O=C(NCCCc1ccccc1)c1nc2sccn2c1-c1cccc(C(F)(F)F)c1	HEK293 tox 50µM, NIH3T3 tox inconclusive (no result: Luciferase inh, hNpr1 antagonist)
O=C(c1ccccc1F)N1CCC2(C1)C(=O)N(CCc1ccccc1)c1ccccc12 (configuration not stated)	HEK293 tox 40µM, NIH3T3 tox inconclusive
C#CCNC(=O)C[C@@H]1C[C@@H](C(C)C)[C@H](CNS(C)(=O)=O)C=C1C	none
Cc1ccc(-c2cnc([C@@H]3COCCN3C(C)C)[nH]2)cc1	HEK293 tox 112µM, NIH3T3 tox inconclusive
COc1ccc(F)cc1-c1ccc(CN2CCCCC2C(=O)NCc2ccc(Cl)cc2)cc1 (configuration not stated)	HEK293 tox 14µM, NIH3T3 tox inconclusive (no result: GPT2 inhibitor, Luciferase inh, hNpr1 antagonist)
COc1ccc(N2CC(C(=O)N3CCC(C(=O)NCc4ccc5c(c4)OCO5)C3)NC2=O)cc1 (configuration not stated)	none
CC(C)c1noc(C2Cc3ccccc3N2C(=O)Nc2ccc3c(c2)OCCO3)n1 (configuration not stated)	HEK293 tox inconclusive, NIH3T3 tox inconclusive, Luciferase inh 16µM
Cc1cccc(-c2cccc(CN3CCCC(C(=O)NC4CC4)C3)c2)c1 (configuration not stated)	HEK293 tox inconclusive, NIH3T3 tox inconclusive (no result: Luciferase inh, hNpr1 antagonist)
COc1ccc(S(=O)(=O)Nc2cccnc2Nc2ccc(O)cc2)cc1	GPT2 inhibitor 22µM! (no result: HEK293 tox, NIH3T3 tox, Luciferase inh, hNpr1 antagonist)
COc1ccc(CNC(=O)Cn2ccn3nc(-c4ccccc4)c(CO)c3c2=O)cc1OC	HEK293 tox inconclusive
